# Data taken from PubChem BioAssay (NCATS).
# Inconclusive results are not listed. Where a call stands in place of a potency, no number is given. Active and inactive are the calls of the source. The call rests on the fitted dose curve; in most records, active means well fitted cell-killing curve with a large enough effect; inconclusive means small, poorly fitted or top-dose-only effect, or effect the other way; inactive means flat fitted curve, though single readings scatter.
# Test system: Tov-21-G
# Test: Primary qHTS to identify gynecologic anti-cancer compounds using libraries of approved drugs and bioactive compounds (AID 1345084); further: nearly all actives have a fitted effect of over 55% in size
# Conditions: Gynecologic cancer cell panel viability, ATPlite luminescence, 48 h; series mostly up to 57.5 µM
# How it was run: (§1)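 Luminescence from the ATPlite ATP-monitoring reagent indicates viable cell number; lower signal means cytotoxicity. Cells received compound 16 h after seeding and were exposed for 48 h across five concentrations.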
# Potency means the concentration at half of the fitted maximal effect.
Structure (SMILES),Potency,"activity change, negative = cytotoxicity"
COc1c(C)c2c(c(O)c1C/C=C(\C)CCC(=O)OCCN1CCOCC1)C(=O)OC2,2 µM (active),–
COc1ccc2nc(SCc3ncc(C)c(OC)c3C)[nH]c2c1,inactive,–
CCS(=O)(=O)c1ccc(OC)c(C(=O)OC)c1,inactive,–
Cc1coc2ccccc2c1=O,inactive,–
OC1(c2ccc(Cl)cc2)CCNCC1,inactive,–
COC(=O)/C=C(/C)N,inactive,–
CC(C)=CCC/C(C)=C/CC/C(C)=C/C(=O)OCC(=O)[C@@]1(O)CC[C@H]2[C@@H]3CCC4=CC(=O)C=C[C@]4(C)[C@H]3[C@@H](O)C[C@@]21C,inactive,–
CCCC(=O)O[C@]1(C(=O)CCl)[C@@H](C)C[C@H]2[C@@H]3CCC4=CC(=O)C=C[C@]4(C)[C@@]3(F)C(=O)C[C@@]21C,inactive,–
O=C(O)C1CCC1,inactive,–
CC[C@@]1(O)C(=O)OCc2c1cc1n(c2=O)Cc2c-1nc1ccccc1c2/C=N/OC(C)(C)C,1.41 µM (active),–
CCn1ccc(NS(=O)(=O)c2ccc(N)cc2)nc1=O,inactive,–
CCc1cccc2c(CCO)c[nH]c12,inactive,–
CC(=O)N(CC(=O)N(C)C)c1ccccc1,inactive,–
[O-][n+]1cccc(/C(Cl)=N/OC[C@@H](O)CN2CCCCC2)c1,inactive,–
NC(=O)NS(=O)(=O)c1ccc(Cl)cc1,inactive,–
CC(=O)O[C@@H]1CC2C3CCc4cc(OC(=O)c5ccccc5)ccc4C3CCC2(C)[C@H]1OC(C)=O (stereo partly specified),inactive,–
O=C1Nc2cc(Cl)ccc2Oc2ccccc21,inactive,–
O=C1CCCc2c(O)cccc21,inactive,–
O=C(OCCN1CCOCC1)c1cccnc1Nc1cccc(C(F)(F)F)c1,inactive,–
O=C1NC(c2cccc([N+](=O)[O-])c2)=CCN1c1ccccc1O,inactive,–

Structure (SMILES),Potency,"activity change, negative = cytotoxicity"
O=C(OCC(O)CO)c1ccccc1Nc1ccnc2c(C(F)(F)F)cccc12 (stereo unspecified),inactive,–
CC(C)(C)c1ccc(C(=O)CCCCl)cc1,inactive,–
Nc1ccc2c(c1)CN1C(=O)c3ccccc3C1=N2,10 µM (active),–
Cc1ccc2ccc(Cl)cc2n1,inactive,–
N[C@@H](Cn1ccc(=O)c(O)c1)C(=O)O,–,-4.16% [at 6.55 µM] (inactive)
C[C@@H](O[C@H]1OCCN(Cc2n[nH]c(=O)[nH]2)[C@H]1c1ccc(F)cc1)c1cc(C(F)(F)F)cc(C(F)(F)F)c1,inactive,–
COc1cc(OC)nc(O[C@H](C(=O)O)C(OC)(c2ccccc2)c2ccccc2)n1,inactive,–
CCCC(=O)OCOC(=O)C1=C(C)NC(C)=C(C(=O)OC)C1c1cccc(Cl)c1Cl (stereo unspecified),inactive,–
Cc1oc(=O)oc1COC(=O)[C@@H]1N2C(=O)[C@@H](NC(=O)[C@H](N)c3ccccc3)[C@H]2SC1(C)C,inactive,–
CC(C)OP(=O)(CP(=O)(OC(C)C)OC(C)C)OC(C)C,inactive,–
O=C1NC(=O)/C(=C/c2ccc3c(c2)OC(F)(F)O3)S1,inactive,–
CCOc1ccccc1OCC1CNCCO1 (stereo unspecified),inactive,–
c1ccc2c(c1)CCc1ccccc1N2,inactive,–
CCOC(=O)C(=O)c1csc(NC=O)n1,inactive,–
COc1ccccc1N1CCN(CCN2C(=O)CC3(CCCC3)CC2=O)CC1,inactive,–
CC(C)C[C@@H]1[C@H](c2ccccc2)OC(=O)N1CCCN1CCCCCC1,inactive,–
CC(C)=CCNc1ncnc2c1ncn2[C@@H]1O[C@H](CO)[C@@H](O)[C@H]1O,10 µM (active),–
COc1ccc2c(c1)c(CC(=O)OC/C=C(\C)CC/C=C(\C)CCC=C(C)C)c(C)n2C(=O)c1ccc(Cl)cc1,inactive,–
COC(=O)c1ccc(NC(C)=O)cc1OC,inactive,–

# Test system: Tov112D
# Test: as above
# Conditions: Gynecologic cancer cell panel viability, ATPlite luminescence, 48 h; series mostly up to 57.5 µM
# How it was run: as §1
Structure (SMILES),Potency,"activity change, negative = cytotoxicity"
COc1ccc2nc(SCc3ncc(C)c(OC)c3C)[nH]c2c1,inactive,–
CCS(=O)(=O)c1ccc(OC)c(C(=O)OC)c1,inactive,–
Cc1coc2ccccc2c1=O,inactive,–
OC1(c2ccc(Cl)cc2)CCNCC1,inactive,–
COC(=O)/C=C(/C)N,inactive,–
CCCC(=O)O[C@]1(C(=O)CCl)[C@@H](C)C[C@H]2[C@@H]3CCC4=CC(=O)C=C[C@]4(C)[C@@]3(F)C(=O)C[C@@]21C,inactive,–
O=C(O)C1CCC1,inactive,–
CCn1ccc(NS(=O)(=O)c2ccc(N)cc2)nc1=O,inactive,–
CCc1cccc2c(CCO)c[nH]c12,inactive,–
[O-][n+]1cccc(/C(Cl)=N/OC[C@@H](O)CN2CCCCC2)c1,inactive,–
NC(=O)NS(=O)(=O)c1ccc(Cl)cc1,inactive,–
CC(=O)O[C@@H]1CC2C3CCc4cc(OC(=O)c5ccccc5)ccc4C3CCC2(C)[C@H]1OC(C)=O (stereo partly specified),inactive,–
O=C1Nc2cc(Cl)ccc2Oc2ccccc21,inactive,–
O=C1CCCc2c(O)cccc21,inactive,–
O=C(OCCN1CCOCC1)c1cccnc1Nc1cccc(C(F)(F)F)c1,inactive,–
O=C(OCC(O)CO)c1ccccc1Nc1ccnc2c(C(F)(F)F)cccc12 (stereo unspecified),inactive,–

Structure (SMILES),Potency,"activity change, negative = cytotoxicity"
CC(C)(C)c1ccc(C(=O)CCCCl)cc1,inactive,–
Cc1ccc2ccc(Cl)cc2n1,inactive,–
N[C@@H](Cn1ccc(=O)c(O)c1)C(=O)O,–,12.5% [at 6.55 µM] (inactive)
COc1cc(OC)nc(O[C@H](C(=O)O)C(OC)(c2ccccc2)c2ccccc2)n1,inactive,–
CCCC(=O)OCOC(=O)C1=C(C)NC(C)=C(C(=O)OC)C1c1cccc(Cl)c1Cl (stereo unspecified),inactive,–
Cc1oc(=O)oc1COC(=O)[C@@H]1N2C(=O)[C@@H](NC(=O)[C@H](N)c3ccccc3)[C@H]2SC1(C)C,inactive,–
CC(C)OP(=O)(CP(=O)(OC(C)C)OC(C)C)OC(C)C,inactive,–
O=C1NC(=O)/C(=C/c2ccc3c(c2)OC(F)(F)O3)S1,inactive,–
CCOc1ccccc1OCC1CNCCO1 (stereo unspecified),inactive,–
c1ccc2c(c1)CCc1ccccc1N2,inactive,–
CCOC(=O)C(=O)c1csc(NC=O)n1,inactive,–
COc1ccccc1N1CCN(CCN2C(=O)CC3(CCCC3)CC2=O)CC1,inactive,–
CC(C)C[C@@H]1[C@H](c2ccccc2)OC(=O)N1CCCN1CCCCCC1,inactive,–
CC(C)=CCNc1ncnc2c1ncn2[C@@H]1O[C@H](CO)[C@@H](O)[C@H]1O,7.08 µM (active),–
COc1ccc2c(c1)c(CC(=O)OC/C=C(\C)CC/C=C(\C)CCC=C(C)C)c(C)n2C(=O)c1ccc(Cl)cc1,inactive,–
COC(=O)c1ccc(NC(C)=O)cc1OC,inactive,–
